Inconclusive results are not listed. Unmarked numbers belong to inactive results. Calls follow the shape of the full dose curve.
Target: Atrial natriuretic peptide receptor 2 (Homo sapiens) (UniProt P20594)
Experiment: Natriuretic polypeptide receptor (hNpr2) antagonism - Pilot subtype selectivity assay (AID 1347050)
Settings: NPR2-expressing cells, cGMP antagonist-mode read-out; series mostly up to 38.3 µM; activity change, negative = inhibition: at the top concentration
Procedure, shortened: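 cGMP-sensor HEK293/hNpr2 cells; 2% GloSensor reagent 2 h RT; compounds 30 min; baseline luminescence read; 1 nM hNppC agonist 20 min RT; final luminescence read by CCD camera. Antagonism = reduced post-agonist signal.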
% is scaled to controls: 0 for no effect and ±100 for the full control effect.

Atrial natriuretic peptide receptor 2 (Homo sapiens), sequence (P20594 whole entry, looked up): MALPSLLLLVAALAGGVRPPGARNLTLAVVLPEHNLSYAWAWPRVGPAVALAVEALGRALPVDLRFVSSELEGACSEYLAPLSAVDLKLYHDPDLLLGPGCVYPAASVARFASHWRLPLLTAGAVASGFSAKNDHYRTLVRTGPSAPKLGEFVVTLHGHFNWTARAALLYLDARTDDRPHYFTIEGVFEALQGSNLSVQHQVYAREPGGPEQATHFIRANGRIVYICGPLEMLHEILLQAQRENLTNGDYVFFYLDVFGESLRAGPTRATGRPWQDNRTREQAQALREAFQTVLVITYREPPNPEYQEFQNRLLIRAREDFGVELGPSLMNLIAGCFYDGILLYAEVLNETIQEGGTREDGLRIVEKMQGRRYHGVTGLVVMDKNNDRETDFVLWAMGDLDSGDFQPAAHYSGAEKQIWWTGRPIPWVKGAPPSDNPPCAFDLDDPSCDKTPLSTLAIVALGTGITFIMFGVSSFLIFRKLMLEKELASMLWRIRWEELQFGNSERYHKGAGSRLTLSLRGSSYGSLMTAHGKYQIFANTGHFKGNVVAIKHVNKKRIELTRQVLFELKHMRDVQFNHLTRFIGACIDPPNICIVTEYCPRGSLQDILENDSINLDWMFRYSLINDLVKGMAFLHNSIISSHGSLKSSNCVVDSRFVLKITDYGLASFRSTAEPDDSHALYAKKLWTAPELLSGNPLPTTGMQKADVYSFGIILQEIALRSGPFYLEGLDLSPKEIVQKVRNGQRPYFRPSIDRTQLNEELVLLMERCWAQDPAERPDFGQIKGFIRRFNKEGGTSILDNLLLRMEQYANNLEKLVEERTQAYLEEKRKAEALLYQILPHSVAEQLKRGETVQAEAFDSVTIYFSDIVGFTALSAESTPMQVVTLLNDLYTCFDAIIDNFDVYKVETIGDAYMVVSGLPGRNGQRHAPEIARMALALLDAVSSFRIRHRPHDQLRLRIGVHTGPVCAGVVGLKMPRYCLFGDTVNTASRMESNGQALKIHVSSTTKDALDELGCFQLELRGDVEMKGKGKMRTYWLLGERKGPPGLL

SMILES | activity change, negative = inhibition
O=C(O)C1CCNCC1 | -3.4%
Cc1cc2c(cc1Cl)N(C(=O)Nc1ccnc3ccccc13)CC2 | 10.1%
C=CCn1c(=O)c2c(nc(-c3ccc(S(=O)(=O)O)cc3)n2C)n(C)c1=O | -2.22%
O=c1cc(O)cc(/C=C/c2ccc(O)c(O)c2)o1 | 10.4%
[Li+] | 15.5%
N=C(N)c1ccccc1 | -1.85%
CC(=O)/C(C)=N/O | -0.615%
NC/C=C\C(=O)O | -14.9%
CC(=O)O[C@H]1Cc2ccccc2N(C(N)=O)c2ccccc21 | -1.82%
CN1CCC2(CCN3CCc4c(oc5ccccc45)C3C2)N(C)C1=O (stereo not drawn) | -1.83%
O=C(O)c1cccnc1C(=O)O | 13.2%
CCCCOc1cc(CC2CNC(=O)N2)ccc1OC (stereo not drawn) | 1.01%
O=C(O)C1=CC(=C(c2ccc(O)c(C(=O)O)c2)c2ccc(O)c(C(=O)O)c2)C=CC1=O | 7.44%
c1ccc(C(NCc2cccnc2)(c2ccccc2)c2ccccc2)cc1 | -16.3%
CCN1C(=O)C=CC1=O | 5.79%
C#CC(N)CCC(=O)O (stereo not drawn) | 3.75%
CC(=O)N[C@@H](Cc1c[nH]c2ccccc12)C(=O)OCc1cc(C(F)(F)F)cc(C(F)(F)F)c1 | -7.17%
NC(Cc1cccc(-c2ccccc2CP(=O)(O)O)c1)C(=O)O (stereo not drawn) | -1.89%
CC(=O)O[C@H]1CC2(C)[C@@H](C[C@@H](O)[C@H]3[C@@]4(C)CC[C@@H](O)[C@@H](C)[C@@H]4CC[C@@]32C)C1=C(CCC=C(C)C)C(=O)O (stereo partly drawn) | 12%

SMILES | activity change, negative = inhibition
COc1ccccc1N1CCN(CCCNc2c(C)c(=O)n(C)c(=O)n2C)CC1 | 2.75%
N[C@H]1CONC1=O | -1.59%
COC(=O)C(C)(N)Cc1ccc(O)cc1 (stereo not drawn) | -0.178%
Nc1ncnc2c1nc(Sc1ccc(Cl)cc1)n2[C@H]1OC2COP(=O)(O)O[C@@H]2C1O (stereo partly drawn) | 8.96%
CCN(CC)CCOC(=O)c1cc(Cl)c(N)cc1OC | 21.1%
OC[C@H]1NC[C@@H](O)[C@@H]1O | 3.3%
COc1ccc(CCN(C)CCc2ccc(OC)c(OC)c2)cc1OC | -0.196%
CC(C)(CO)Cc1cc(C(C)(C)C)c(O)c(C(C)(C)C)c1 | -3.7%
N[C@H](C(=O)O)[C@H](O)C(=O)O | 10.5%
NCCNS(=O)(=O)c1cccc2c(Cl)cccc12 | -3.03%
C[C@@]1(C2CCCC2)Cc2cc(OCC(=O)O)c(Cl)c(Cl)c2C1=O | 17%
N#CC(C#N)=C(N)/C(C#N)=C/c1ccc(O)cc1 | 9.35%
CCCn1c(=O)c(C)cn2nc(N)nc12 | 4.17%
NC(=O)c1cc[n+](CC2=C(C(=O)O)N3C(=O)[C@@H](NC(=O)[C@@H](c4ccccc4)S(=O)(=O)[O-])[C@H]3SC2)cc1 | 1.17%
O=C(O)/C=C/c1cnc[nH]1 | 3.2%
CN(CC[C@@H](Oc1ccc(C(F)(F)F)cc1)c1ccccc1)CC(=O)O | -2.57%
CN1CC(O)C(O)C(O)C1CO (stereo not drawn) | -0.21%
CCCCCC[C@@H]([C@@H](C)O)n1cnc2c(N)ncnc21 | -26.5%
Nn1nnc2ccccc21 | 12.9%

Reference: PubChem BioAssay (NCATS)
